High-throughput results deposited in PubChem BioAssay by several laboratories.
The list is not random: actives were taken first. Their share in the collection is about 2.2%.
Ba/F3 V617F tox: loss of viability in JAK2V617F-driven Ba/F3 cells | Ba/F3 EpoR-JAK2V617F viability, ATP luminescence | inhibition, % at 5.6 µM | 220,000 tested, 1.1% active;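 active = inhibition above the campaign mean plus 3 SD over all tested compounds, cut at about 24% in these data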;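 note: cytokine-independent growth of Ba/F3 cells driven by EpoR plus mutant JAK2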
aSyn UTR inh: 5' untranslated region of α-synuclein, MLPCN primary screen | alpha-synuclein 5'UTR reporter, inhibitor activity | inhibition, % (tested at 7.5 µM) | 300,000 tested, 0.82% active; in the data active = inhibition above about 60%; inconclusive = no clear call, values can overlap the other calls;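 note: H4 neuroglioblastoma cells stably carrying SNCA 5'UTR luciferase fusion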
IEC-6 tox: IEC-6 cytotoxicity, counter-screen for KLF5 inhibitors; inhibition, % at 5 µM; 290,000 tested, 0.78% active; luminescence viability; AID 1825; in the data active = inhibition above about 22%
APP transl inh: APP translation inhibition; SH-SY5Y APP 5'UTR-luciferase reporter, luminescence; inhibition, % at 2 µM; AID 1285; 190,000 tested, 0.82% active;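 active = inhibition above a set limit, derived from the sample mean plus 3 SD, cut at about 45% in these data; inconclusive = one replicate passes the limit while the other fails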
BaF3 parental: counter-screen for JAK2V617F inhibitors: parental Ba/F3 viability inhibitors | inhibition, % at 5.6 µM | 220,000 tested, 1.1% active | CellTiter-Glo ATP luminescence;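 active = inhibition above a per-campaign cutoff, the mean inhibition of all tested compounds plus 3 SD, cut at about 27% in these data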
KLF5 inhibitor: suppresses KLF5 promoter-driven expression; DLD-1 KLF5 promoter-luciferase reporter, luminescence; inhibition, % at 5 µM; AID 1700; 290,000 tested, 0.23% active;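 active = inhibition above a per-plate limit of that plate's mean compound inhibition plus 3 SD, cut at about 60% in these data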;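 note: higher means less KLF5 promoter-driven luciferase light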
Of the large screens only hits and unclear results are named; the others gave an inactive call.

Cc1ccc(-n2c(O)c(C=Nc3ccccc3N)c(=O)[nH]c2=O)cc1C	none
CC1=CC(C)C(COC(N)=O)(COC(N)=O)C(C)C1 (centres undefined)	none
COC(=O)CSC1=NP(=S)(SCC(=O)OC)N2CCCC2=C1C#N (centres undefined)	BaF3 parental 78
c1nc2nc3c(c(N4CCNCC4)n2n1)CCCC3	none (no result: APP transl inh)
Cn1ncnc2c(=O)n(C)c(=O)nc1-2	aSyn UTR inh 98 (no result: Ba/F3 V617F tox, IEC-6 tox, APP transl inh, BaF3 parental, KLF5 inhibitor)
CCCCCCCCCCCCCCCC[N+](C)(C)C	aSyn UTR inh 98 (no result: Ba/F3 V617F tox, IEC-6 tox, APP transl inh, BaF3 parental, KLF5 inhibitor)
O=C(NC1(C(F)(F)F)Oc2ccccc2O1)N1CCC2(CC1)OCCO2	none
OCC[n+]1c2ccccc2nc2ccc(N3CCOCC3)cc21	BaF3 parental 31 (no result: APP transl inh)
CC1C(c2cccs2)=[N+]([O-])C(C)(C(=O)c2ccc(F)cc2)N1O (centres undefined)	none
Cc1ccc(-c2cc(-c3ccccc3)cc(-c3ccccc3)[n+]2-c2ccccc2)cc1	aSyn UTR inh 85 (no result: Ba/F3 V617F tox, IEC-6 tox, APP transl inh, BaF3 parental, KLF5 inhibitor)
O=c1c2ccccc2nc(CSc2ncnc3nc[nH]c23)n1-c1ccccc1	BaF3 parental 32
C[n+]1c(-c2ccccc2)cc(-c2ccc(Cl)cc2)cc1-c1ccccc1	Ba/F3 V617F tox 46, BaF3 parental 30
CN(C(=O)CNC(=O)OCc1ccccc1)c1ccc(Br)cc1C(=O)c1ccccc1Cl	APP transl inh 80
C[C@H]1O[C@@H](O[C@H]2[C@@H](O)C[C@H](O[C@H]3[C@@H](O)C[C@H](O[C@H]4CC[C@@]5(C)[C@H](CC[C@@H]6[C@@H]5CC[C@]5(C)[C@@H](C7=CC(=O)OC7)CC[C@]65O)C4)O[C@@H]3C)O[C@@H]2C)C[C@H](O)[C@@H]1O	APP transl inh 94, KLF5 inhibitor 100 (no result: aSyn UTR inh)
CN1CC[C@]2(c3cccc(O)c3)Cc3nc4ccccc4cc3C[C@H]2C1	none (no result: aSyn UTR inh, APP transl inh)
CC(=NCc1ccco1)c1c(O)n(-c2ccccc2)c(=O)[nH]c1=O	none
CCCCOCCCN1C(C)=CC(=C2C(=O)NC(=S)NC2=O)C=C1C	none (no result: APP transl inh)
CCN(CC)C(=O)c1ccc(NC(=O)Nc2ccccc2F)cc1	Ba/F3 V617F tox 43, aSyn UTR inh inconclusive, IEC-6 tox 28, BaF3 parental 43
C=C[C@@H]1C[C@@]1(C)[C@@H](NP(=O)(c1ccccc1)c1ccccc1)c1ccccc1	none
Cc1cc2c(C(C)C)c(O)c(O)c(C=O)c2c(O)c1-c1c(C)cc2c(C(C)C)c(O)c(O)c(C=O)c2c1O	none (no result: aSyn UTR inh)
CN(C)c1ccc(-[n+]2c(-c3ccccc3)cc(-c3ccccc3)cc2-c2ccccc2)cc1	Ba/F3 V617F tox 101, aSyn UTR inh 84, IEC-6 tox 71, BaF3 parental 94
O=c1c2ccccc2nc(CSc2ncnc3nc[nH]c23)n1-c1ccccc1Cl	none
COc1ccc(CNC(=O)CCC(=O)N2C[C@H]3C[C@H](C2)c2cccc(=O)n2C3)cc1OC	none (no result: Ba/F3 V617F tox, APP transl inh, BaF3 parental)
OC(CNC1CCCCCCC1)c1ccccc1 (centres undefined)	none
CCN(CC)P(=O)(NC(=O)C(Cl)(Cl)Cl)N(CC)CC.[Cl-].[Cl-].[Cl-].[Nd+3]	none
COc1ccc(C[C@H]2NC[C@H](O)[C@H]2OC(C)=O)cc1	aSyn UTR inh 112 (no result: Ba/F3 V617F tox, IEC-6 tox, APP transl inh, BaF3 parental, KLF5 inhibitor)
CCOC(=O)c1ccc(-[n+]2c(-c3ccccc3)cc(-c3ccccc3)cc2-c2ccccc2)cc1	none (no result: Ba/F3 V617F tox, IEC-6 tox, APP transl inh, BaF3 parental, KLF5 inhibitor)
Cc1ccc(-c2cc(-c3ccc(C)cc3)[n+](-c3ccc(C(=O)[O-])cc3)c(-c3ccc(C)cc3)c2)cc1	aSyn UTR inh 83 (no result: Ba/F3 V617F tox, IEC-6 tox, APP transl inh, BaF3 parental, KLF5 inhibitor)
CCN(CC)C1=NC(=[N+](CC)CC)c2ccccc21	Ba/F3 V617F tox 80, BaF3 parental 66
COC(=O)C1=CO[C@@H](C)[C@@H]2CN3CC[C@@]4(C(=O)Nc5ccccc54)[C@@H]3C[C@H]12	none
O=C(CNC(=O)OCc1ccccc1)Nc1ccc(Br)cc1C(=O)c1ccccc1Cl	none
CC1=CC(=C2C(=O)NC(=S)NC2=O)C=C(C(F)(F)F)N1CCc1ccccc1	APP transl inh 92
CC12CC[C@H]3[C@@H](CCC4(O)C[C@H](O)CCC34/C=N/NC(=O)c3ccccc3Cl)C1(O)CCC2C1=CC(=O)OC1 (some centres undefined)	none (no result: APP transl inh)
CC1=CC(=C2C(=O)NC(=O)NC2=O)C=C(C(F)(F)F)N1Cc1ccccc1	none
Fc1ccc(C(OCCN2CCN(CCCc3ccccc3)CC2)c2ccc(F)cc2)cc1	aSyn UTR inh 106 (no result: Ba/F3 V617F tox, IEC-6 tox, APP transl inh, BaF3 parental, KLF5 inhibitor)
COc1ccc(O)c2c(=O)c3c(OC)cc4c(c3oc12)C1C=COC1O4 (centres undefined)	aSyn UTR inh 94, IEC-6 tox 30 (no result: APP transl inh)
O=c1[nH]c(=O)n(-c2ccc(F)cc2)c(O)c1C=Nc1ccccc1N1CCCC1	BaF3 parental 38
CCOC(=O)c1cccc(-[n+]2c(-c3ccccc3)cc(-c3ccccc3)cc2-c2ccccc2)c1	none (no result: Ba/F3 V617F tox, IEC-6 tox, APP transl inh, BaF3 parental, KLF5 inhibitor)
O=c1c2ccccc2nc(/C=C/c2ccc([N+](=O)[O-])o2)n1-c1ccc(O)cc1	aSyn UTR inh 100, APP transl inh 80
O=C(NC1(C(F)(F)F)Oc2ccc(Cl)cc2O1)N1CCC2(CC1)OCCO2 (centres undefined)	Ba/F3 V617F tox 44, APP transl inh 48
C[C@H]1O[C@@H](OC2CC[C@]3(C=O)[C@H]4CC[C@]5(C)[C@@H](C6=CC(=O)OC6)CC[C@]5(O)[C@@H]4CC[C@]3(O)C2)CC2OC(C)(C)OC21 (some centres undefined)	aSyn UTR inh 96, KLF5 inhibitor 110 (no result: Ba/F3 V617F tox, APP transl inh, BaF3 parental)
CSC1=NP(=S)(SC)N2CCCC2=C1C#N (centres undefined)	none
CCCCC(=O)N/N=C/c1c(O)n(-c2cccc3ccccc23)c(=O)[nH]c1=O	none (no result: APP transl inh)
Cc1ccc(NP(=O)(Oc2ccccc2F)Oc2ccccc2F)cc1	BaF3 parental 66
C/C=C(\C)C(=O)OC1C(C)=C2C(C1OC(=O)CCCCC)C(C)(OC(C)=O)CC(OC(=O)CCC)C1(O)C2OC(=O)C1(C)O (centres undefined)	aSyn UTR inh 108 (no result: Ba/F3 V617F tox, IEC-6 tox, APP transl inh, BaF3 parental, KLF5 inhibitor)
COP(=O)(OC)C(O)C(Cl)(Cl)Cl (centres undefined)	none (no result: aSyn UTR inh)
O=C1CC(=O)N(c2cccc(F)c2)C(=O)N1	none (no result: Ba/F3 V617F tox, APP transl inh, BaF3 parental)
CC1=CC(=C2C(=O)NC(=S)NC2=O)C=C(C(F)(F)F)N1Cc1ccccc1	aSyn UTR inh 113, APP transl inh 90
O=[N+]([O-])c1cc(Cl)c(O)c(-[n+]2c(-c3ccccc3)cc(-c3ccccc3)cc2-c2ccccc2)c1	none (no result: Ba/F3 V617F tox, APP transl inh, BaF3 parental)
CC1(C)OC(c2ccccc2)=C/C(=C/C=C2C(=O)NC(=S)NC2=O)O1	BaF3 parental 42
CC(=O)O[C@@H]1/C=C/[C@](C)(O)C[C@@H](C)C/C=C/[C@H]2[C@@H]3O[C@]3(C)[C@@H](C)[C@H]3[C@H](Cc4ccccc4)NC(=O)[C@@]312	aSyn UTR inh 114 (no result: Ba/F3 V617F tox, IEC-6 tox, APP transl inh, BaF3 parental, KLF5 inhibitor)
Cc1ccc(-c2cc(-c3ccc(C)cc3)[n+](-c3ccccc3)c(-c3ccc(C)cc3)c2)cc1	aSyn UTR inh 76 (no result: Ba/F3 V617F tox, IEC-6 tox, APP transl inh, BaF3 parental, KLF5 inhibitor)
